The subject of assay [1] is PRMT1 (protein arginine N-methyltransferase 1). The assay is described as follows: small molecules binding arginine methyltransferase PRMT1 – biochemical, small-molecule microarray, 635 nm fluorescence, primary screen (AID 1088).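 Note: binding of Prmt1 protein to compounds spotted on small-molecule microarray slides.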 The note with it: higher = more signal.
A short description of assay [2]: growth effects on S. cerevisiae YJM789 – YJM789 clinical isolate, OD600, 24 h, basal, primary screen (AID 1089).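 Note: growth of clinical yeast isolate S. cerevisiae YJM 789 seeded 1000 cells per well; test concentration not given here.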 To be noted: higher = more signal, called active from +8 up or from −8 down.
A short description of assay [3]: S. pombe growth modifiers, basal conditions – strain 972, OD600, 24 h, no modulator, primary screen (AID 1090).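 Note: basal condition with compound alone and no growth modifier present; test concentration not given here.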 The note with it: S. pombe 972 growth, higher = more signal, called active from +8 up or from −8 down.
Assay [4] is described as follows: budding yeast growth modifiers under rapamycin – strain BY4716, OD600, 96 h, primary screen (AID 1091). Note: test concentration not given here. To be noted: S. cerevisiae BY4716 + rapamycin, higher = more signal, called active from +8 up or from −8 down.
Assay [5] deals with Torsin-1A-interacting protein 2 (Homo sapiens) (UniProt Q8NFQ8). As to the kind of experiment: small molecules binding lysate-expressed LULL1 – cell lysate, human LULL1 lysate, 635/667 nm fluorescence, primary screen (AID 1092).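 Note: probe is lysate of COS7 cells overexpressing human LULL1; score merges per-feature 667 nm fluorescence with signal-to-noise.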 To be noted: small-molecule microarray, hLULL1 lysate binding, 635 nm fluorescence; higher = more signal.
Torsin-1A-interacting protein 2 (Homo sapiens), sequence (Q8NFQ8 whole entry, looked up): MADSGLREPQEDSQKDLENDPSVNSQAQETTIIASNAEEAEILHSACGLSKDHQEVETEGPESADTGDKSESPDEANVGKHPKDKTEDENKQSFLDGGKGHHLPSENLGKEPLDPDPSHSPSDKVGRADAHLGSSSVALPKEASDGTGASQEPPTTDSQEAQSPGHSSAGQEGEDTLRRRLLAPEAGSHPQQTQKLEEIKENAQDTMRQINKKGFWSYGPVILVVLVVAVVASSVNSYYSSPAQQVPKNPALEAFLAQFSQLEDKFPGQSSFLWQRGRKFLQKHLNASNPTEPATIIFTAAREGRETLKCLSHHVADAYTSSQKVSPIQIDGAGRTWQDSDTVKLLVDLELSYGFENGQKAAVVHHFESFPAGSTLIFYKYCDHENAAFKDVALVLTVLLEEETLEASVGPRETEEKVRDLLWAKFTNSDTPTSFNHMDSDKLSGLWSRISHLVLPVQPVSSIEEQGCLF
Assay [6] is described as follows: optical density change of DRC41 E. coli – strain DRC41, OD650, 24 h, E. coli filamentation project, primary screen (AID 1093).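 Note: MC1000 strain lacking acrAB efflux and sulA so SOS filamentation is blocked; test concentration not given here.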 To be noted: E. coli DRC41 growth, higher = more signal, called active from +8 up or from −8 down.
Assay [7] is described as follows: probe aLefty2 binding to arrayed compounds – biochemical, biotinylated probe, 635/667 nm fluorescence, primary screen (AID 1094).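 Note: score merges spot fluorescence near 667 nm with spot signal-to-noise ratio.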 To be noted: small-molecule microarray, higher = more signal.
The subject of assay [8] is Noggin (protein binding on small-molecule microarray). As to the kind of experiment: small molecules binding Noggin protein – biochemical, 635/667 nm fluorescence, primary screen (AID 1095).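 Note: score merges 667 nm feature fluorescence with signal to noise over triplicate slides.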 The note with it: 635 nm fluorescence, higher = more signal.
In assay [9] the target is Neurogenic locus notch homolog protein 3 (Homo sapiens) (UniProt Q9UM47). The assay is described as follows: small molecules binding NOTCH3 protein – biochemical, 635/667 nm fluorescence, primary screen (AID 1096). The note with it: small-molecule microarray, 635 nm fluorescence, higher = more signal.
Neurogenic locus notch homolog protein 3 (Homo sapiens), sequence (Q9UM47 whole entry, looked up): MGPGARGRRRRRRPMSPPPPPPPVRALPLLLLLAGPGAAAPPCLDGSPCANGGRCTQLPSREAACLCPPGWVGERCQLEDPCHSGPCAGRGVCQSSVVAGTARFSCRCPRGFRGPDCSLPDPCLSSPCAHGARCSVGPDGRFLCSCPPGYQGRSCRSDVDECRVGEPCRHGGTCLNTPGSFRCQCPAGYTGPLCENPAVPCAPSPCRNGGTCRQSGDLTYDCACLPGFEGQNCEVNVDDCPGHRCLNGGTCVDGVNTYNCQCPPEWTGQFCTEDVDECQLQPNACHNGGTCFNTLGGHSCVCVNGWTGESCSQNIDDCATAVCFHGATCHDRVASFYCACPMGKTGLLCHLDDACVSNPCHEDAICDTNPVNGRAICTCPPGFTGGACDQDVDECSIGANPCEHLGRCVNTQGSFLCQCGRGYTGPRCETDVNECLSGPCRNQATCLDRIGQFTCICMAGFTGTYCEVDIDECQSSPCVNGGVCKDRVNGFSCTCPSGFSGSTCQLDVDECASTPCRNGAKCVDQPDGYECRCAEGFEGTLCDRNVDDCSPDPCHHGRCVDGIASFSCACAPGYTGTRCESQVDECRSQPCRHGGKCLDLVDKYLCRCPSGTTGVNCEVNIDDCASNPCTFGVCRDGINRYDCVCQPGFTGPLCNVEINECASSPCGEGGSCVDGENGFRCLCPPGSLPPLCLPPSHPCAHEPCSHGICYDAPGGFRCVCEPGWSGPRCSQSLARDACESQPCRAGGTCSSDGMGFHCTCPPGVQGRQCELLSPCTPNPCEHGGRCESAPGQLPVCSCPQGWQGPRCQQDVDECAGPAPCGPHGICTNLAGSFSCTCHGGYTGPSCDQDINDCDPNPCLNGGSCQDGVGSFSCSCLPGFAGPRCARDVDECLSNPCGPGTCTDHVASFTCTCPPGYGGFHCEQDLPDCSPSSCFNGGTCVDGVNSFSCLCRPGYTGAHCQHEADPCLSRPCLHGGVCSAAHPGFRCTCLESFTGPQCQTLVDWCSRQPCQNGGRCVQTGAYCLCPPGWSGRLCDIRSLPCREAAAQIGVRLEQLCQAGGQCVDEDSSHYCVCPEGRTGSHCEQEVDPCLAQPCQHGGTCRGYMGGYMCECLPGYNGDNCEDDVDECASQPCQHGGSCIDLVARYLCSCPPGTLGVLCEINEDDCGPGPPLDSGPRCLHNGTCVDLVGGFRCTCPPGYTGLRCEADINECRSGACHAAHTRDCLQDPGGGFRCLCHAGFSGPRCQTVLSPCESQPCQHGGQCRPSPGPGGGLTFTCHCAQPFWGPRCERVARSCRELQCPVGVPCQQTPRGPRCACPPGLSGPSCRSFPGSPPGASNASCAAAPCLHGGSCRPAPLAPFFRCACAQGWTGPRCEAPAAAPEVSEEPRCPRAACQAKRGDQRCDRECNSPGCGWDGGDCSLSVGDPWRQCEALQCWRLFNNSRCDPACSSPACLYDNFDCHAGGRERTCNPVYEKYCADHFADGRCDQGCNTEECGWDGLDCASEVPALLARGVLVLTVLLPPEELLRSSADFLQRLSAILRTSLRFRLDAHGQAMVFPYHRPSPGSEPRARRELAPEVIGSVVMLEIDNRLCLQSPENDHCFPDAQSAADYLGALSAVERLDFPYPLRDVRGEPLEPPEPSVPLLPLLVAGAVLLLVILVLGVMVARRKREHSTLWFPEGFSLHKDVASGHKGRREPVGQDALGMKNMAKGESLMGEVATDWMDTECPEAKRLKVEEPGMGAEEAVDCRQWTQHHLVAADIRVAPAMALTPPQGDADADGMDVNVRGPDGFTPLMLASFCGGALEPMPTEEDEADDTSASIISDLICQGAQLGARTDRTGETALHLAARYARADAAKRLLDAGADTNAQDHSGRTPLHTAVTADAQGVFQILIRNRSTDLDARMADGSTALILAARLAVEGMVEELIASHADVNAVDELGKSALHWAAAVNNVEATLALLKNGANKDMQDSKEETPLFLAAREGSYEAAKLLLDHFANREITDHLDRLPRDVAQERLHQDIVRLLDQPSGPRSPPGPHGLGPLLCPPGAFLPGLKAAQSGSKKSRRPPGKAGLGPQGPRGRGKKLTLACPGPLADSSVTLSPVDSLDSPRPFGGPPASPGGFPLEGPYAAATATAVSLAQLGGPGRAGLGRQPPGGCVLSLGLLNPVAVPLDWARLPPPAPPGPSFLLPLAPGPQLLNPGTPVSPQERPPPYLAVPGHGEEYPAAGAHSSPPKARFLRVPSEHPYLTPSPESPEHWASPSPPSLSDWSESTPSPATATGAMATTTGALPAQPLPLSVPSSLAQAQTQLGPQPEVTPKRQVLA
Assay [10] in a line: probe aEGFR binding to arrayed compounds – biochemical, biotinylated probe, 635/667 nm fluorescence, primary screen (AID 1097).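 Note: probe is a biotinylated anti-EGFR antibody binding compounds printed on slides; score combines fluorescence near 667 nm and signal to noise of each spot.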 To be noted: small-molecule microarray, higher = more signal.
In assay [11] the test system is Plasmodium falciparum Sir2 (PF13_0152, Sir2A). The assay is described as follows: Plasmodium falciparum Sir2A binding compounds – biochemical, small-molecule microarray, 635 nm fluorescence, primary screen (AID 1098).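 Note: score merges spot fluorescence intensity with its signal-to-noise ratio.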 The note with it: fluorescence 635 nm, higher = more signal.
Assay [12] in a line: probe aDKK1 binding to arrayed compounds – biochemical, biotinylated probe, 635/667 nm fluorescence, primary screen (AID 1099).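 Note: score merges 667nm spot fluorescence with signal to noise across triplicate slides; reference of the scale not given here.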 To be noted: small-molecule microarray, higher = more signal.
Assay [13] can be described thus: probe aCHRDL2 binding to arrayed compounds – biochemical, biotinylated probe, 635/667 nm fluorescence, primary screen (AID 1100). To be noted: small-molecule microarray, higher = more signal.
The nature of assay [14]: change in splice reporter luminescence, either direction, cell-based, HEK293, spliceosome inhibition project, primary screen (AID 1101).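 Note: HEK293 cells carrying a splicing-competent luciferase reporter gene; test concentration not given here.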 The note with it: HEK293 splicing luciferase reporter, 24 h, higher = more signal, called active from +8 up or from −8 down.
The target in assay [15] is Fibroblast growth factor 10 (Homo sapiens) (UniProt O15520). As to the kind of experiment: compounds binding fibroblast growth factor 10 – biochemical, small-molecule microarray, 635 nm fluorescence, primary screen (AID 1102). The note with it: FGF10 binding, fluorescence 635 nm, higher = more signal.
Fibroblast growth factor 10 (Homo sapiens), sequence (O15520 whole entry, looked up): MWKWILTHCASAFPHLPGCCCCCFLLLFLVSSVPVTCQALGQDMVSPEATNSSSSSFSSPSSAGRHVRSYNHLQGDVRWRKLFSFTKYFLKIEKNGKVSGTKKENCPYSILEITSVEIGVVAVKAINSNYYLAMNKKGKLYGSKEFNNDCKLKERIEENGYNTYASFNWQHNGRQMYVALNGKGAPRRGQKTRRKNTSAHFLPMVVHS
Assay [16] concerns glycogen synthase kinase-3 (GSK3A per assay name; protocol says GSK3B). The assay is described as follows: compounds binding glycogen synthase kinase-3 – biochemical, small-molecule microarray, 635 nm fluorescence, GSK3A, primary screen (AID 1103). Note: the record names both GSK3A and GSK3B. To be noted: fluorescence 635 nm, higher = more signal.
For assay [17], the target named is Epidermal growth factor receptor (Homo sapiens) (UniProt P00533). The assay is described as follows: compounds binding epidermal growth factor receptor – biochemical, small-molecule microarray, 635 nm fluorescence, primary screen (AID 1104).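 Note: score merges 667 nm emission intensity with spot signal to noise over triplicate slides.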 The note with it: EGFR binding, higher = more signal.
Epidermal growth factor receptor (Homo sapiens), sequence (P00533 whole entry, looked up): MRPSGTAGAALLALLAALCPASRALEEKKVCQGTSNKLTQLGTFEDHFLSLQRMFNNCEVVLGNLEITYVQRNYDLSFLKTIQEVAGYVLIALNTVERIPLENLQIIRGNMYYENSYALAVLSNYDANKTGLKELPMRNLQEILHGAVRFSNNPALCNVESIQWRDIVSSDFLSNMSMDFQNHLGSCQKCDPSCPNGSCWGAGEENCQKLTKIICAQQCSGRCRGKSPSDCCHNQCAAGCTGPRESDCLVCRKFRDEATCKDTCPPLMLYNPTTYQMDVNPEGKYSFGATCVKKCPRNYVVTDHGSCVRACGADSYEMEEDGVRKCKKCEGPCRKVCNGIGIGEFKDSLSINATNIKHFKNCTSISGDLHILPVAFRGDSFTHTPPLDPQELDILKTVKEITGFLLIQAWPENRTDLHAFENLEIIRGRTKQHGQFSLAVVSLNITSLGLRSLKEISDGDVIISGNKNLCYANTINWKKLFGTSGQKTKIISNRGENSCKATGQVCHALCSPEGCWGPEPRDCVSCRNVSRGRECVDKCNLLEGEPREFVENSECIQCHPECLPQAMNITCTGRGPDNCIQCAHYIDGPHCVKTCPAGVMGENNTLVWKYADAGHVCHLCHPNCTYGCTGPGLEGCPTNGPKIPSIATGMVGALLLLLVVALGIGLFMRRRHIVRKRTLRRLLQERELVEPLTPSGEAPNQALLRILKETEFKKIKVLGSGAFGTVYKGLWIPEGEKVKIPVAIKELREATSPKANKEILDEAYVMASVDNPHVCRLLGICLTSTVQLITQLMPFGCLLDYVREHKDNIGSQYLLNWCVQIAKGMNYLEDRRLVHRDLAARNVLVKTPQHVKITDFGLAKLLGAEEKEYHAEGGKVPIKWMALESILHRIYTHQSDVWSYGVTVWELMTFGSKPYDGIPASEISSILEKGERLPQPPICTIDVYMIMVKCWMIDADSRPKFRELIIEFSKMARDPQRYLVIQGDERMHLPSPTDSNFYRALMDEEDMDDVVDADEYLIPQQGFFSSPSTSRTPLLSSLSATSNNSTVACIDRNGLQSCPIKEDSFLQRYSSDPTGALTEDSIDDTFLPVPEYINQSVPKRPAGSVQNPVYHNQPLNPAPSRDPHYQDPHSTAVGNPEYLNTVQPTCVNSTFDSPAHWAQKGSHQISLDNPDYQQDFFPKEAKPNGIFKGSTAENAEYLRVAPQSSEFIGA
In assay [18] the target is Follistatin-related protein 3 (Homo sapiens) (UniProt O95633). As to the kind of experiment: compounds binding follistatin-related protein 3 – biochemical, small-molecule microarray, 635 nm fluorescence, primary screen (AID 1105).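 Note: score merges emission near 667 nm and signal to noise per printed spot across three slides.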 The note with it: FSTL3 binding, higher = more signal.
Follistatin-related protein 3 (Homo sapiens), sequence (O95633 whole entry, looked up): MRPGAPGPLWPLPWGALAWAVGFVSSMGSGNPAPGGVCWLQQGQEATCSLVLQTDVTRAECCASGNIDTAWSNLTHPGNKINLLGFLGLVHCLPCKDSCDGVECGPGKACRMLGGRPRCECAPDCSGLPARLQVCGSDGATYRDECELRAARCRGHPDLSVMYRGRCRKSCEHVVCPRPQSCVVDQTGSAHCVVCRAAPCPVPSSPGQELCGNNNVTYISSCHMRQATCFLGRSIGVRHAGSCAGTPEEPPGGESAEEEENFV
Assay [19] deals with Dickkopf-related protein 1 (Homo sapiens) (UniProt O94907). The assay is described as follows: small molecules binding DKK1 protein – biochemical, small-molecule microarray, 635 nm fluorescence scan, primary screen (AID 1106).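 Note: score merges emission near 667 nm with signal to noise over three replicate slides.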 To be noted: higher = more signal.
Dickkopf-related protein 1 (Homo sapiens), sequence (O94907 whole entry, looked up): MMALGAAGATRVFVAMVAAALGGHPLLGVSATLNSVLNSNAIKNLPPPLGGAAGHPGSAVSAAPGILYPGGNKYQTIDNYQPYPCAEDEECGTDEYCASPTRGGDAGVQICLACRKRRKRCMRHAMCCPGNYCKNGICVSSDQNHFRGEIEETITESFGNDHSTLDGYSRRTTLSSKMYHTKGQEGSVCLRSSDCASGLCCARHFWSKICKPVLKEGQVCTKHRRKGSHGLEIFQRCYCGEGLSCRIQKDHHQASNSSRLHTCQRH
The test system of assay [20] is Inhibin beta A chain (activin A). The assay is described as follows: small molecules binding activin A – biochemical, small-molecule microarray, 635 nm fluorescence scan, primary screen (AID 1107).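 Note: mouse activin A protein probed at 4.33 µg/mL on printed slides; score merges bound-protein fluorescence near 667 nm with spot signal-to-noise.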 To be noted: INHBA, higher = more signal.

Activity calls are given as the source filed them.

`CCOC(=O)C[C@H]1[C@H](OC(=O)c2ccccc2-c2ccccc2)[C@@H](NC(=O)c2ccc(-c3ccccc3)cc2)c2cc(OCCCO)ccc2N1C(=O)Cc1ccc(OC)cc1`: the composite z-score was 0.362 in [1]; 0.775 in assay [5]; -0.0435 in [7]; 0.19 in assay [8]; 0.266 in assay [9]; 0.0651 in assay [10]. For the same compound, the composite z-score in assay [11] is -0.0957; in assay [12], -0.394; in assay [13], -0.44; in assay [15] it was 0.295; in [16] it was -0.189; in [17], 0.147. The figures for the composite z-score in assay [18], in assay [19] and in [20] were 0.38, 0.428 and 0.701, respectively. Moreover, the z-score was -0.39 (inactive) in assay [2]; -0.826 (inactive) in [3]; 0.27 (inactive) in [4]; -0.857 (inactive) in [6]; -0.288 (inactive) in [14].

Consider `NC(=O)NCC#Cc1ccc2c(c1)[C@]1(C(=O)N2)[C@H](C(=O)N2CCCCCCC2)[C@H]2C(=O)O[C@H](c3ccccc3)[C@H](c3ccccc3)N2[C@@H]1c1ccccc1OCCO`, for which the composite z-score stood at 1.54 in assay [1]; 4.33 in [5]; 1.65 in assay [7]; 1.36 in assay [8]; 1.05 in [9]; 1.3 in assay [10]. Besides, the composite z-score came to 1.82 in assay [11]; 2.98 in assay [12]; 1.66 in assay [13]; 1.39 in assay [15]; 1.38 in [16]; 1.7 in [17]. Besides, the composite z-score in [18] stood at 1.71; in [19] it was 2.26; in assay [20], 1.86. The z-score is 0.305 (inactive) in assay [2]; -3.26 (inactive) in [3]; 1 (inactive) in [4]; 1.82 (inactive) in [6]; 0.0838 (inactive) in assay [14].

Regarding `CO[C@H]1COC(=O)CC=C[C@H](C)[C@@H](OC)COC(=O)CC=C[C@@H]1C`, the composite z-score in [1] was 0.656; in assay [5], -0.787; in assay [7], -0.169; in assay [8], 0.764; in assay [9], -0.119; in assay [10], -0.0273. For the same compound, the composite z-score is 0.697 in assay [11]; -0.546 in assay [12]; -1.11 in assay [13]; 0.597 in [15]; 0.309 in [16]; 0.751 in assay [17]. Also, the composite z-score in assay [18] amounted to 0.522; in assay [19], 0.991; in [20], 0.716. Besides, the z-score in [2] is -0.49 (inactive); in assay [3], -1.5 (inactive); in assay [4] it was -0.98 (inactive); in assay [6], 0.898 (inactive); in assay [14], -1.06 (inactive).

`C/C(=N\O)C(=O)NCCCCCNC(=O)OCc1ccccc1`: the composite z-score was -0.214 in [1]; 0.63 in assay [5]; -0.0741 in assay [7]; 0.65 in assay [8]; 0.996 in assay [9]; 0.0221 in [10]. Further, the composite z-score was 0.807 in [11]; -0.186 in [12]; -0.472 in [13]; 0.554 in assay [15]; 0.777 in [16]; 0.479 in assay [17]. For the same compound, the figures for the composite z-score in assay [18], in [19] and in [20] were 1.03, 0.497 and 0.102, respectively. Also, the z-score in assay [2] was -0.286 (inactive); in assay [3], -0.966 (inactive); in [4], -1.27 (inactive); in assay [6], 2.03 (inactive); in assay [14], -0.508 (inactive).

Take `C#CCCCON=C1C[C@@H](O)[C@@H](O)[C@@H]2[C@@H]3C(=O)N(Cc4ccc5c(c4)OCO5)C(=O)[C@@H]3CC[C@@H]12`: the composite z-score in assay [1] is 0.652; in assay [5], 0.852; in assay [7], -0.0367; in assay [8], -0.0201; in assay [9] it was 0.0568; in assay [10], -0.0389. Also, the composite z-score in assay [11] is 0.211; in [12], -0.136; in assay [13] it was 0.0822; in assay [15], 0.42; in [16], 0.257; in [17] it was 0.336. For the same compound, the composite z-score in assay [18] was determined as 0.862; in assay [19] it was 0.278; in [20], 0.308. In addition, the z-score in assay [2] was 0.755 (inactive); in [3] it was 0.783 (inactive); in assay [4], 0.271 (inactive); in [6], 0.105 (inactive); in [14] it was -0.117 (inactive).
